± gives the standard deviation of the averaged measurements. The full ranking holds about 33,000 sequences; the median of “E-score (rank enrichment, -0.5 to 0.5)” is about -0.0043, and the highest 2% start at about 0.24. This is one part of a sample in which the highest values are shown more often than they occur.
system: 2Sp-muMax20 (muMax20 with two 2,6-bis(methyl)pyridine Cys staples); test: PBM 8-mer E-score (E-score (rank enrichment, -0.5 to 0.5)); higher = stronger preferential binding
Procedure: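 Protein binding microarray (universal PBM chip covering all 10-mers in fixed probe flanks) with chemically synthesized human Max(13-93) bHLH-LZ analogs (not full-length Max) bearing noncanonical residues (hArg, Tha, Aib, Nle at 65) and aromatic Cys staples. Read-out per 8-mer (and its reverse complement): E-score (rank-based enrichment, -0.5 to 0.5) and Z-score of median probe intensity.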

| Sequence | PBM 8-mer E-score |
| --- | --- |
| CGATATAC | 0.0494 ± 0.11 |
| CCCATGCG | 0.0929 ± 0.051 |
| CAAAGGCC | 0.0557 ± 0.1 |
| GTCCAAAA | -0.0163 ± 0.058 |
| TTACTGAA | 0.0517 ± 0.035 |
| ATATAGTC | 0.238 ± 0.069 |
| AGACAATC | 0.0678 ± 0.067 |
| GTATGAGA | 0.124 ± 0.0095 |
| TATTAACA | 0.218 ± 0.011 |
| ATAAAAGG | 0.0278 ± 0.023 |
| AGAATTTC | -0.0921 ± 0.041 |
| ACCCCAAC | 0.2 ± 0.075 |
| ACGTGGAT | 0.2668 ± 0.0015 |
| GACTAGCA | 0.102 ± 0.099 |
| GAAGCCCC | -0.0537 ± 0.047 |
| AGACAGGG | -0.0986 ± 0.041 |
| ACCAGCAG | -0.0797 ± 0.013 |
| CGACAATA | 0.0335 ± 0.093 |
| ACTAAATA | 0.249 ± 0.018 |
| CCTCTTAA | 0.0544 ± 0.11 |
| ATATCTCC | 0.197 ± 0.016 |
| CAGCGAAA | -0.113 ± 0.0075 |
| ACTATAAG | 0.147 ± 0.011 |
| CCCCGATC | -0.166 ± 0.013 |

| Sequence | PBM 8-mer E-score |
| --- | --- |
| CATAGTGA | 0.0514 ± 0.05 |
| CTTCGAAC | -0.115 ± 0.0046 |
| AGCACCAG | -0.0554 ± 0.022 |
| ACGCCCCC | -0.168 ± 0.036 |
| TGTTTAAA | 0.278 ± 0.015 |
| CTGGGTGA | -0.0861 ± 0.036 |
| AAGCTTAC | 0.084 ± 0.0037 |
| ATATTCTA | 0.244 ± 0.04 |
| ACTTTATG | 0.281 ± 0.065 |
| ATATACGG | 0.0505 ± 0.015 |
| GCTAACAA | -0.0747 ± 0.062 |
| ATTCCACC | 0.0112 ± 0.074 |
| AACGCGTA | -0.0641 ± 0.026 |
| GTGATACA | 0.0186 ± 0.033 |
| ACAGATGG | 0.0291 ± 0.022 |
| AGGTGGGA | 0.0626 ± 0.1 |
| CACATATA | 0.328 ± 0.021 |
| AGTCTCGA | 0.0438 ± 0.016 |
| GGGGAACA | 0.124 ± 0.0046 |
| GCCCTCCA | -0.00293 ± 0.051 |
| AAAACATT | 0.0666 ± 0.088 |
| AAAATGAA | 0.135 ± 0.0098 |
| CGCAACCA | 0.0737 ± 0.021 |
| AAAATGGG | -0.206 ± 0.0038 |

| Sequence | PBM 8-mer E-score |
| --- | --- |
| CCAACTCA | -0.0281 ± 0.11 |
| CGACGTGC | 0.00092 ± 0.063 |
| CGCCCATA | 0.0508 ± 0.075 |
| GCCAGTAA | -0.116 ± 0.011 |
| AGATTGTC | -0.0414 ± 0.0031 |
| CACACGCG | 0.281 ± 0.035 |
| CGAGAAAA | -0.0823 ± 0.086 |
| GGAACATA | 0.0521 ± 0.044 |
| ATAAGTTA | 0.236 ± 0.025 |
| ACTCCCCT | 0.182 ± 0.027 |
| TAATGTGA | 0.266 ± 0.01 |
| GTAATTAA | 0.123 ± 0.033 |
| CAACGTGG | 0.0662 ± 0.077 |
| CTGGGCGC | 0.0231 ± 0.038 |
| CATTATAA | 0.246 ± 0.1 |
| CTACATTC | 0.0778 ± 0.03 |
| ACTGCCGC | -0.11 ± 0.0048 |
| CGTGGAAA | 0.257 ± 0.038 |
| CGCAGTGA | -0.145 |
| CTAAAAGC | -0.0267 ± 0.036 |
| CCCTTTTC | -0.0442 ± 0.061 |
| GTCAACTA | 0.0356 ± 0.0025 |
| CGTTACGC | -0.173 ± 0.044 |
| AAACGTGG | 0.0452 ± 0.042 |

| Sequence | PBM 8-mer E-score |
| --- | --- |
| TCACCCAA | 0.143 ± 0.0019 |
| ATTAGAAT | 0.248 ± 0.033 |
| GGTACAAA | 0.0427 ± 0.053 |
| ATAAAGCA | 0.241 ± 0.014 |
| GAAAGTAA | 0.0437 ± 0.0096 |
| CTCACGCA | 0.12 ± 0.049 |
| GCCGCCCA | -0.111 ± 0.053 |
| AAACTTGC | 0.267 ± 0.039 |
| ATATAAAA | 0.3008 ± 0.00046 |
| AGATATGG | 0.168 ± 0.027 |
| AAAAGAAA | 0.0569 ± 0.052 |
| CTGAAGGC | -0.247 ± 0.05 |
| ATAAGGAA | -0.0884 ± 0.043 |
| AATAAATA | 0.0526 ± 0.066 |
| CCACATGA | 0.241 ± 0.053 |
| TTCGAAAA | 0.0928 ± 0.011 |
| ACAAGGGG | 0.0199 ± 0.047 |
| AAAATGAG | 0.267 ± 0.012 |
| ACATGTAG | 0.241 ± 0.051 |
| ACCATATA | 0.23 ± 0.082 |
| AGCTTAGG | -0.22 ± 0.016 |
| ACATACAT | 0.252 ± 0.054 |
| ATAAAAAA | 0.202 ± 0.038 |
| CTATGATA | 0.0216 ± 0.058 |

| Sequence | PBM 8-mer E-score |
| --- | --- |
| AATGCGAC | 0.0252 ± 0.028 |
| ACGTCAGT | -0.191 ± 0.0086 |
| CTAGCTGA | -0.0742 ± 0.045 |
| AATGTTGA | -0.0129 ± 0.047 |
| CACTAGTA | 0.107 ± 0.1 |
| ACCACATA | 0.0521 ± 0.076 |
| CGTGGGGA | 0.1018 ± 0.00016 |
| ACAGTATC | 0.185 ± 0.073 |
| TAGCATGA | 0.237 ± 0.075 |
| AACAGTAC | 0.0773 ± 0.0098 |
| AGGTGCGC | -0.139 ± 0.056 |
| CTAACTAA | 0.0344 ± 0.032 |
| AGGAGAGA | -0.134 ± 0.081 |
| CGCTTATA | 0.116 ± 0.018 |
| CTTAATGC | 0.25 ± 0.014 |
| ATATAGGG | 0.0694 ± 0.043 |
| ATTCATTA | 0.176 ± 0.007 |
| CAAGACGG | -0.109 ± 0.028 |
| TGATAAAA | 0.145 ± 0.017 |
| AGGCGAAA | -0.0363 ± 0.041 |
| ACCCTCCA | 0.168 ± 0.0021 |
| ACGTTATA | 0.204 ± 0.072 |
| AACAAGTT | 0.0512 ± 0.042 |
| ATGGATGA | 0.053 ± 0.022 |

From the supplement of paper PMC12636033
